# A selection: hits, their analogues and other compounds. The true share with any hit is near 5.3%.
# TDP1 block: blocks human tyrosyl-DNA phosphodiesterase 1; recombinant TDP1, AlphaScreen DNA substrate cleavage; Potency, µM (series often up to 130 µM), without a hit: top-dose activity change, negative = inhibition, actives largely listed as inhibitors; hit rate 0.28% among 350,000; also: potency is read from the fitted curve at half-maximal effect; % is scaled to controls: 0 for no effect and ±100 for the full control effect; nearly all actives have a fitted effect of over 40% in size
# Target sequence (Q9NUW8 whole entry, looked up): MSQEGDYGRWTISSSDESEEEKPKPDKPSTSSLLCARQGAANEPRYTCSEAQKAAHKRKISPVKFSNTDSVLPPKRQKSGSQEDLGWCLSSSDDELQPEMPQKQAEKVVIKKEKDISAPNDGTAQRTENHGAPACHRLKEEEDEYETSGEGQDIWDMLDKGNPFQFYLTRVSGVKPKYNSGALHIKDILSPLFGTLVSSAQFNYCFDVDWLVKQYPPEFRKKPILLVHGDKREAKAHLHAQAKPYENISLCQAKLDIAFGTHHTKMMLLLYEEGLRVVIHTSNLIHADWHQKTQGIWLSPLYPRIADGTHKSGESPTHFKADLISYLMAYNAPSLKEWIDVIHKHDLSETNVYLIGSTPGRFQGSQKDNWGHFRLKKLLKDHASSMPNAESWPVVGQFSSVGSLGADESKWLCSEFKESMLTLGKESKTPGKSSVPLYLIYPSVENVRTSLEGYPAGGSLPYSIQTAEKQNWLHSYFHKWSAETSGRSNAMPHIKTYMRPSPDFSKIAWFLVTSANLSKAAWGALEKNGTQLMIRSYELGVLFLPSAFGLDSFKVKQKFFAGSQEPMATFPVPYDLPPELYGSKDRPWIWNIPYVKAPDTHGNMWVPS
#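 Recombinant human Tdp1 (E. coli-expressed, 1 nM final) preincubated with compounds 15 min at room temperature, then 5'-biotin/3'-phosphotyrosine-FITC DNA substrate (15 nM final) added for 5 min. AlphaScreen beads (10 ug/ml final) added 10 min; cleavage lowers signal.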
# HP1b chromo inh: HP1-beta chromodomain-methylated histone interaction inhibition. Potency, µM (series often up to 114 µM), for inactives: at the top dose activity change, negative = inhibition, actives largely listed as inhibitors. hit rate 0.56% among 390,000. AlphaScreen HP1-beta / biotin-H3K9me3 peptide binding. P83916; also: potency is read from the fitted curve at half-maximal effect; nearly all actives have a fitted effect of over 70% in size
#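 HP1-beta protein (50 nM final) preincubated 30 min at room temperature with biotinylated H3(1-18)K9me3 peptide (50 nM) in PBS pH 7.4, 0.01% Tween-20, then compound added for 30 min. AlphaScreen streptavidin donor/nickel chelate acceptor beads (10 ug/mL final), 30 min dark, luminescence read.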
# BAZ2B inh: BAZ2B (human) inhibition. AID 504333. Q9UIF8. Potency, µM (top dose mostly 114 µM), for inactives: top-dose activity change, negative = inhibition, usual class: inhibitors. AlphaScreen BAZ2B-H3K14Ac peptide displacement. hit rate 4.4% among 360,000; also: potency is read from the fitted curve at half-maximal effect; % is scaled to controls: 0 for no effect and ±100 for the full control effect; nearly all actives have a fitted effect of over 60% in size
#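 AlphaScreen luminescence quantifies BAZ2B engagement of H3K14Ac peptide; the protein and biotinylated peptide are both at 50 nM final, buffer PBS pH 7.4 with 0.01% Tween-20, all steps at room temperature.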
# Six1-Eya2 inh: inhibitors of human Six1/Eya2 interaction; Q15475+O00167; AlphaScreen GST-Six1/His-Eya2 binding, biochemical; stronger effect = lower value; activity change, % (test concentration not listed); hit rate 0.56% among 360,000; AID 651725; in the data active = activity change below about -65%; inconclusive = mostly about -30% to -63%; also: % is scaled to controls: 0 for no effect and ±100 for the full control effect
#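 AlphaScreen with GST-Six1 and His-Eya2 (5X mix: 250 nM and 500 nM), glutathione donor and nickel acceptor beads; buffer 50 mM Tris pH 8.0, 300 mM NaCl, 1 mM TCEP; 1 h at 37 C in the dark.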
# CtBP-E1A inh: blocks the CtBP interaction with E1A | activity change, % (concentration not given with the values) | AID 651724 | hit rate 0.49% among 340,000 | AlphaScreen GST-E1A/His-CtBP binding, 1536-well; stronger effect = lower value; in the data active = activity change below about -65%; inconclusive = mostly about -30% to -63%; also: % is scaled to controls: 0 for no effect and ±100 for the full control effect
#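 In 5 uL wells, 23 nL compound meets equimolar GST-E1A and His-CtBP (5X stock 125 nM each) for 2 h, 37 °C. Beads (5X, 50 ug/mL) then 1 h, 37 °C, dark.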
# JMJD2A Tudor: JMJD2A Tudor domain (human) inhibition; O75164; AlphaScreen JMJD2A-Tudor / H3K4me3 peptide binding; hit rate 4.4% among 390,000; Potency, µM (doses to about 114 µM), for the others: at the top dose activity change, negative = inhibition, usual class: inhibitors; also: potency is read from the fitted curve at half-maximal effect; % is scaled to controls: 0 for no effect and ±100 for the full control effect; nearly all actives have a fitted effect of over 50% in size
# Numbers without * were called inactive; ? = inconclusive; . = not tested or not shown; [ ] = another dose, or the depositor's remark. Unless noted, calls follow the shape of the dose curve; as a rule, active = well fitted inhibition curve with a large enough effect; inconclusive = small, poorly fitted or top-dose-only effect; inactive = no such curve, though single readings can be large or run the other way.
SMILES,TDP1 block,HP1b chromo inh,BAZ2B inh,Six1-Eya2 inh,CtBP-E1A inh,JMJD2A Tudor
Cc1c(OCC(=O)NC(Cc2ccc(Cl)cc2)C(=O)O)ccc2c1oc(=O)c1ccccc12 (stereo unspecified),.,14%,56µM*,-13,-1,-30%
CC(=O)c1ccc(N2CCN(CC(=O)Nc3cc(C)on3)CC2)cc1,2%,31%,-14%,9,-4,-8%
Cc1occc(=O)c1O,4%,23%,?,4,-15,25µM*
CCCn1c(SCC(=O)N2CCCCC2)nnc1C(C)C,3%,?,-2%,6,0,25µM*
CCOc1ccccc1N=Nc1c(C)[nH]n(-c2ccccc2)c1=O,.,?,?,-12,-13,45µM*
c1nc(N2CCC(N3CCCC3)CC2)c2cc(-c3ccc4c(c3)OCO4)ccc2n1,.,.,.,.,.,-13%
COc1cc(/C=N/N2CCN(C3c4ccccc4-c4ccccc43)CC2)cc(OC)c1OC,3%,?,-39%,-16,-9,?
Cc1[nH]c2c(C)cccc2c1CCNS(=O)(=O)c1cccc([N+](=O)[O-])c1,5%,?,50µM*,-10,-15,?
Cc1ccc(Nc2nc(=O)c3cccnc3s2)cc1,-2%,30%,0%,-27,-15,-9%
CCc1cccc(NC(=O)CC2Oc3ccc(C)cc3NC2=O)c1 (stereo unspecified),-2%,7%,-26%,.,.,1%
COc1ccc(C(=O)/C=C/c2ccc(N3CCCCC3)c([N+](=O)[O-])c2)c(OC)c1,11%,16µM*,8.9µM*,28,0,10µM*
N=C(N)CCCOc1ccccc1-c1ccccc1,8%,38%,2%,6,9,3%
Cc1cccc(C(=O)Nc2ccc3oc(-c4ccncc4)nc3c2)c1,.,72%,-16%,.,.,-22%
c1ccc(OCCCCN2CCCCC2)cc1,.,15%,3%,-12,9,-11%
COc1cc(CN2CCCCCC2)cc(OC)c1OC,.,?,?,13,8,5µM*
Cc1ccc2c(c1)N(C(=O)c1ccc(F)cc1)C(C)(C)CC2(C)c1ccccc1 (stereo unspecified),1%[2.28 µM],28%,-2%,.,.,7%
COc1cc(C)c(CNC2CCCCC2)cc1C,-4%,?,?,7,7,5µM*
COc1ccc(OC)c(/C=N/Nc2nc(C)cc(=O)[nH]2)c1,.,21%,50µM*,-4,-3,-35%
COC(=O)c1ccccc1NC(=O)c1c(NC(=O)c2ccco2)sc2c1CCC(C(C)(C)C)C2 (stereo unspecified),.,33%,3%,.,.,-9%
CN1CCN(C(CNC(=O)c2c(F)cccc2F)c2ccc3c(c2)OCO3)CC1 (stereo unspecified),3%,18%[57 µM],-2%,.,.,-10%
Oc1ccc2ccccc2c1/C=N/Nc1ccccc1,8%,-57%,-35%,-2,11,50µM*
O=C(O)c1cccc(-n2cccc2/C=C2/NC(=O)N(c3ccc(Cl)cc3)C2=O)c1,0.04µM*,1.1µM*,1.8µM*,-76*,?,0.79µM*
COC(Cc1n[nH]c(=S)n1-c1ccccc1)OC,?,26%,-5%,11,-6,18µM*
COc1cc(NC(c2ccccc2)c2ccccc2)cc(OC)c1OC,-2%,-7%,45µM*,-1,-15,-22%
C(=N\Nc1nc(-c2ccccc2)cs1)/c1ccco1,7%,?,40µM*,-11,-26,?
COc1cc(/C=N\NC(=O)CC#N)ccc1OC/C=C/c1ccccc1,6%[56.1 µM],33%,56µM*,?,?,79µM*
CC1CCC2C(=O)N3C(CCC(C)[C@@H]3c3cccc(N4CCOCC4)c3)C(=O)N2C1c1cccc(N2CCOCC2)c1 (stereo partly specified),10%[21 µM],.,.,.,.,.
C=C(C)C(=O)Nc1cccc(C2=NOC3(C2)C[C@@H](C(N)=O)N(C(=O)C2(C)CC2)C3)c1 (stereo partly specified),11µM*,2.5µM*,1.6µM*,3,-1,2.2µM*
C=CCN1C(C(=O)c2ccccc2)=C(OC(=O)COc2ccccc2)c2ccccc2S1(=O)=O,8%,-1%,?,16,6,20µM*

# Source: PubChem BioAssay (National Center for Advancing Translational Sciences (NCATS))
